# Measurements reported in ChEMBL document CHEMBL4513216, “Probing the Open Global Health Chemical Diversity Library for Multistage-Active Starting Points for Next-Generation Antimalarials” (ACS Infect Dis, 2020).
# Screen size: about 69,000 compounds; about 8,600 (12%) showed an effect of 50% or more. This excerpt belongs to a sample that is enriched for strong results.
# Test system: Plasmodium berghei
# Assay: Screen against P. berghei liver stage (PbLuc), transformed with Luciferase, at 10uM
# Assay type: functional, HepG2
# Settings: tested at 10 uM
row,SMILES,INHIBITION [%]
1,Nc1cnc(-c2ccc(F)cc2Cl)cn1,38.2
2,CC(C)c1nc2c(n1C)CCN(CC(=O)Nc1cccnc1)C2,-55.4
3,CC1CCN(CCCNS(=O)(=O)c2cccc(F)c2)CC1,-14.9
4,Cc1cc(CN2Cc3ccccc3CC2c2nnc(C)o2)on1 (stereo unspecified),-8.3
5,COc1cc(-c2n[nH]c(CC#N)n2)cc(OC)c1OC,12.7
6,CC(C)c1ncc2c(n1)CN(c1ncnc3[nH]ccc13)CC2,63.4
7,CN(C)c1ncccc1CNS(=O)(=O)c1ccccc1F,34.7
8,CCCC(=O)N1CCCC1(C)c1nc(C)no1 (stereo unspecified),-3.97
9,Cc1ccccc1CNC(=O)c1ccccc1-n1cnc(CN)c1,33.7
10,CCN1CCC(CC(=O)N(C)C(C)c2cncs2)CC1 (stereo unspecified),0.825
11,COc1ccnc(CNc2cc(C3CC3)ncn2)c1,-47.2
12,CCn1nc(C)c2c1cnn2CCNS(=O)(=O)Cc1ccccc1,47.4
13,CC(=O)N1CCCC2(C1)CN(C(=O)C1CCCCC1)CCO2 (stereo unspecified),9.97
14,COc1cc(C)ccc1OCCC(=O)N1CCCC1Cn1cccn1 (stereo unspecified),52.7
15,Fc1ccc2[nH]c([C@H]3CCN(C4CCOCC4)C3)nc2c1,31.2
16,CCc1nc(Cn2c(=O)n(CC)c3ccccc32)no1,57.3
17,CC(C)c1nn(C)c(N2CCOCC2)c1CNCc1nncn1C,-18.9
18,N#CCCCS(=O)(=O)N1CCC(CSc2ccccc2)C1 (stereo unspecified),-18.7
19,N#Cc1ccc(CNCC2(c3ccccc3)CCOCC2)cc1,-32.8
20,Cc1nc(-c2nc(C(=O)NC3CC3)c3ccccn23)cn1C(C)C,43
21,O=C(CCCN1CCCCC1)N[C@H](C(=O)O)c1cccc(F)c1F,34.5
22,CN(CCCOc1ccccc1)C(=O)c1csc(-c2nnc[nH]2)n1,53.9

row,SMILES,INHIBITION [%]
1,Cc1nn(C)c(N(C)C)c1CNCC(O)COc1ccc(F)cc1 (stereo unspecified),0
2,CC1(C)CN(Cc2csc(CS(C)(=O)=O)n2)Cc2ccccc21,60.8
3,CCC(Nc1cccc(Oc2ccc(C#N)cc2)c1)C(N)=O (stereo unspecified),29.6
4,CC(C)c1nc(CN(C)C(=O)CNC(N)=O)cs1,41.5
5,CCN1CCC2(COCc3c(C)nc(N(C)C)nc32)C1 (stereo unspecified),2.59
6,c1cc(-c2nc(C3CCN(Cc4ccsc4)CC3)no2)ccn1,50.8
7,Cc1ccc(-c2nc(CCNC(=O)NC3CCN(C)CC3)co2)cc1,-9.14
8,Cc1nc(NCc2ccco2)nc2c1COCC21CCNC1 (stereo unspecified),55.5
9,O=C1CN(C(=O)C2CN(c3cccc(F)c3)CCO2)CCN1 (stereo unspecified),13.35
10,CN(C)S(=O)(=O)N1CC[C@]2(C[C@H](Oc3cccnc3)CO2)C1,0
11,COCC1c2c(cnn2CC2CC2)CCN1Cc1cc(C)on1 (stereo unspecified),47.1
12,Clc1ccccc1Cc1noc(CN2CCCC(CN3CCCC3)C2)n1 (stereo unspecified),42.8
13,CC(C)NC(=O)C1CN(C(=O)Cc2cccc(F)c2)CC12CCOCC2 (stereo unspecified),10
14,O=C(c1ccn(COc2ccc(F)cc2)n1)N1CCCC1,-28
15,O=C(NCc1ccccn1)c1cnc(C2CCCN2)cn1 (stereo unspecified),18.3
16,CN(Cc1ccccc1)CC(C)(C)NC(=O)c1cnns1,25.3
17,CC(C)(C)OCC1CN(Cc2cccs2)S(=O)(=O)c2cnccc2O1 (stereo unspecified),10.9
18,CC(C)c1nsc(N2CCC(OCCN3CCOCC3)CC2)n1,54.6
19,CO[C@H]1CCN(Cc2ccoc2)C[C@@H]1Cc1ccccc1,41.4
20,CC1CN(Cc2ccc(C#N)cc2F)CCN1Cc1nccn1C (stereo unspecified),11.433
21,COc1c(CNCc2nnc3n2CCCCC3)c(C)nn1C,31.6
22,Cc1nn(C)cc1CN1CCCCCC1c1ccc(Cl)cc1 (stereo unspecified),13.6

row,SMILES,INHIBITION [%]
1,CC(=O)c1cccc(NC(=O)N(CC(F)F)C2CC2)c1,61.1
2,CN(Cc1ccco1)[C@@H]1CN(CC2CCOCC2)[C@@H]2CCCO[C@H]12,33.4
3,Cc1cnn(CC2CCCCN2C(=O)c2c(C)noc2C)c1 (stereo unspecified),11.4
4,CNS(=O)(=O)c1ccc(C(=O)NCCNc2ncccn2)cc1,33
5,Cc1nc(O)c2c(n1)CCN(Cc1cc(C)sc1C)CC2,60.1
6,CNC(=O)CCOC(=O)c1cccc(-n2ccc(C(F)(F)F)n2)c1,24.8
7,Cn1nc(C2CCN(C(=O)c3cccs3)CC2)c2cccnc21,47.2
8,CCc1cc(NCCCOC2CCN(C)CC2)ncn1,25.5
9,c1csc(CN2CCO[C@H]3[C@H](OCC4CCCC4)CC[C@@H]32)n1,41.2
10,CCC(=O)NCC(=O)Nc1c(C)cnn1Cc1cc(F)ccc1F,44.2
11,NC(=O)COc1cccc(Cn2cc(Br)cn2)c1,27
12,COc1ccc(-c2cc3nc([C@H](C)NC(=O)C4CC4)nn3cn2)cc1,-5.71
13,COc1ccccc1C1CNCCN1C(=O)c1ccc(F)cc1 (stereo unspecified),15.5
14,Cc1noc(CNc2ccc(OC(F)F)cc2OC(F)F)n1,-29.9
15,COC(=O)c1oc(CNC(C)(C)CO)cc1C,-3.35
16,Cc1nc(N)c2ccc(C3CCCCN3)nc2n1 (stereo unspecified),29.35
17,Cc1nc(CN(C)C2CCN(CC3CCC3)C2)no1 (stereo unspecified),18.2
18,Nc1ncc(-c2ccc(Cl)cc2)c(C2CCCNC2)n1 (stereo unspecified),31.6
19,CC(C)Cc1cc(C(=O)N2CCC(N3CCCC3)CC2)cc(O)n1,24.4
20,CCC(C(=O)NCC1CCN(c2ccncc2)CC1)N(C)C (stereo unspecified),34.9
21,Cc1cccc(C(=O)N2C[C@H](NS(C)(=O)=O)[C@@H]3OCCC[C@@H]32)n1,31.1
22,CC(C)(C)CN(CCC#N)C(=O)c1cccc(CN2CCCC2)c1,-38.2
